# According to the supplement of paper PMC12339681:
# Where a name gives a salt, the structure may show the parent alone.
# Test system: PBMC-derived induced microglia-like cells (piMGLC)
# Test: synaptosome phagocytic index relative to DMSO control (fraction of DMSO); higher = more phagocytosis
# Settings: concentration: 10 uM (2 uM for compounds listed in Table S2); pretreatment time: 24 h; assay time: 3 h
# Protocol: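 PBMC-derived induced microglia-like cells (piMGLCs) in 96-well plates were pretreated for 24 h with CNS-penetrant library compounds (MedChemExpress HY-L028), mostly at 10 uM; Table S2 lists 9 compounds at 2 uM. pHrodo-Red-labelled human iPSC-neuron synaptosomes (3 ug/well) were then added for 3 h, and cells were fixed and imaged by confocal microscopy. Phagocytic index (synaptosome area / cell count, CellProfiler) is a mean over 3 replicate wells on different plates, normalized to the DMSO control. Compounds leaving <10% of DMSO cell count were marked toxic and given no value.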
row,Compound,synaptosome phagocytic index
1,Cc1ccc(-c2ncn(-c3ccc(Nc4nccc(-c5cccc(N6CCOCC6)c5)n4)cc3)n2)cn1,0.167
2,CCn1ncc2c(NC3CCOCC3)c(-c3nnc(Cc4sc(C)nc4C)o3)cnc21,0.266
3,CCCN[C@H]1CCc2nc(N)sc2C1 [Pramipexole],0.882
4,CN1CCN(C2=Nc3cc(Cl)ccc3Nc3ccccc32)CC1 [Clozapine],0.697
5,O=C(O)[C@H]1CSC(c2nc3cc4c(cc3s2)NCC4)=N1,0.923
6,Cc1cc2c(s1)Nc1ccccc1N=C2N1CCN(C)CC1 [Olanzapine],0.345
7,CN(C)CCCN1c2ccccc2CCc2ccc(Cl)cc21 [Clomipramine_(hydrochloride)],0.39
8,Clc1ccc(COC(Cn2ccnc2)c2ccc(Cl)cc2Cl)c(Cl)c1 (stereo not given) [Miconazole_(nitrate)],1.09
9,Nc1nc(NC2CC2)c2ncn([C@H]3C=C[C@@H](CO)C3)c2n1 [Abacavir_(sulfate)],1.1
10,N#Cc1ccc2[nH]cc(CCCCN3CCN(c4ccc5oc(C(N)=O)cc5c4)CC3)c2c1 [Vilazodone],0.195
11,Cc1cc(NS(=O)(=O)c2ccc(N)cc2)no1 [Sulfamethoxazole],1.17
12,O=C(CCCN1CCC(O)(c2ccc(Cl)cc2)CC1)c1ccc(F)cc1 [Haloperidol],1.05
13,C=C[C@H]1CN2CC[C@H]1C[C@@H]2[C@@H](O)c1ccnc2ccc(OC)cc12 [Quinidine],0.962
14,O=S1(=O)N[C@H]2CCCN2c2ccccc21,0.742
15,CN(Cc1cnc2nc(N)nc(N)c2n1)c1ccc(C(=O)N[C@@H](CCC(=O)O)C(=O)O)cc1 [Methotrexate],1.02
16,O=NN(CCCl)C(=O)NC1CCCCC1 [Lomustine],0.897
17,COc1cc2/c(=N/c3ccc(Br)cc3F)nc[nH]c2cc1OCC1CCN(C)CC1 [Vandetanib],0.248
18,CC(=O)Nc1ccc(C(=O)Nc2cc(-c3cccs3)ccc2N)cc1,0.416
19,Cn1cc(-c2ccncc2)c(-c2ccc(OCc3ccc4ccccc4n3)cc2)n1 [Mardepodect],0.723
20,CCOC(=O)C1=CCCC[C@H]1S(=O)(=O)Nc1ccc(F)cc1Cl [Resatorvid],0.156

row,Compound,synaptosome phagocytic index
1,Cn1cc2cc(C(F)(F)c3nnc4ccc(-c5cnn(C6CC6)c5)nn34)c(F)cc2n1 [Bozitinib],0.851
2,C[C@H]1OC[C@]2(c3cc(NC(=O)c4cnc(C(F)F)cn4)ccc3F)N=C(N)SC[C@H]12 [Elenbecestat],0.918
3,CCc1cc2c(cc1-c1cnn(CC(=O)N(C)C)c1)C(C)(C)c1[nH]c3cc(C#N)ccc3c1C2=O,0.394
4,NC[C@H]1CC[C@H](C(=O)O)CC1 [Tranexamic_acid],0.927
5,Cn1nnc2c(C(N)=O)ncn2c1=O [Temozolomide],0.824
6,OC(Cn1cncn1)(Cn1cncn1)c1ccc(F)cc1F [Fluconazole],0.902
7,CC(=O)NCCCS(=O)(=O)O [Acamprosate_(calcium)],0.864
8,COc1ccc(-c2c(C)nn3c(C(F)(F)F)cc(C)nc23)c(F)c1F,0.98
9,CC1(C)S[C@@H]2[C@H](NC(=O)[C@H](N)c3ccc(O)cc3)C(=O)N2[C@H]1C(=O)O [Amoxicillin_(trihydrate)],0.942
10,CCCN(CCC)S(=O)(=O)c1ccc(C(=O)O)cc1 [Probenecid],0.701
11,Nc1nc(=O)[nH]cc1F [Flucytosine],0.853
12,O=c1c(-c2ccc(O)cc2)coc2cc(O)cc(O)c12 [Genistein],0.792
13,CN(C)C(=O)c1cc2cnc(Nc3ccc(N4CCNCC4)cn3)nc2n1C1CCCC1 [Ribociclib_hydrochloride],0.332
14,Cc1cc(C)cc(OCC2CNC(=O)O2)c1 (stereo not given) [Metaxalone],0.757
15,C=CC(=O)Nc1cc(Nc2nccc(-n3cc(CN(C)C)c(-c4ccccc4)n3)n2)c(OC)cc1N1CCOCC1 [Lazertinib],0.0589
16,CCCCCCCCCC(=O)O [Decanoic_acid],1.32
17,Nc1nc(Cl)nc2c1ncn2[C@H]1C[C@H](O)[C@@H](CO)O1 [Cladribine],1.1
18,Cc1ccc(Nc2nccc(N(C)c3ccc4c(C)n(C)nc4c3)n2)cc1S(N)(=O)=O [Pazopanib],0.785
19,COc1ncc(F)cc1CNc1ccc(Cc2c[nH]c3ncc(C)cc23)c(F)n1 [PLX5622_(hemifumarate)],0.966
20,C[C@]1(c2nc3c(C(N)=O)cccc3[nH]2)CCCN1 [Veliparib],0.721
